# Akt phos inh: blocks phosphorylation of Akt; Neuro2A IGF-stimulated pAkt S473 HTRF, 20 min; hits give low values; AID 651550; activity change, % for hits at 50 µM; 0.32% of 360,000 active; in the data active means activity change below about -80%; inconclusive means mostly about -51% to -80%
#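 Single-point screen (50 µM final compound) in Neuro2A cells stimulated 20 min with 6 nM IGF at 37 deg C. After lysis, Ser473-phosphorylated Akt read by HTRF (ex 330 nm, em 615/665 nm) as the 665/615 ratio.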
# CCT modulator: changes cytosolic chaperonin activity | purified chaperonin ATPase assay, HTRF ADP detection, 30 min | activity change, % (test concentration not listed), hits read low | 0.3% of 360,000 active | AID 651819; in the data active means activity change below about -30%
#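 TRiC (40 or 20 nM final, by batch activity) in 30 mM Tris pH 7.4, 100 mM KCl, 5 mM MgCl2, 1 mM DTT was treated with compound at 76 uM single dose, then 10 uM ATP, 30 min at 37 °C. ADP was read by HTRF Transcreener.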
# CtBP-E1A inh: CtBP/E1A binding inhibition | AlphaScreen GST-E1A/His-CtBP binding, 1536-well; hits give low values | activity change, % (no concentration beside the values) | 0.49% of 340,000 active | AID 651724
#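 Steps: dispense buffer (Tris pH 8.0, NaCl 300 mM, TCEP 1 mM, BSA, Tween 20); add 5X protein mix (GST-E1A, His-CtBP, 125 nM each); pin 23 nL compound; 2 h at 37 °C, dark; add 5X beads (50 ug/mL); 1 h; read.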
# Six1-Eya2 blk: inhibitors of human Six1/Eya2 interaction. Q15475+O00167. activity change, % (test concentration not listed). AlphaScreen GST-Six1/His-Eya2 binding, biochemical; hits give low values. AID 651725. 0.56% of 360,000 active
# Target sequence (O00167 whole entry, looked up): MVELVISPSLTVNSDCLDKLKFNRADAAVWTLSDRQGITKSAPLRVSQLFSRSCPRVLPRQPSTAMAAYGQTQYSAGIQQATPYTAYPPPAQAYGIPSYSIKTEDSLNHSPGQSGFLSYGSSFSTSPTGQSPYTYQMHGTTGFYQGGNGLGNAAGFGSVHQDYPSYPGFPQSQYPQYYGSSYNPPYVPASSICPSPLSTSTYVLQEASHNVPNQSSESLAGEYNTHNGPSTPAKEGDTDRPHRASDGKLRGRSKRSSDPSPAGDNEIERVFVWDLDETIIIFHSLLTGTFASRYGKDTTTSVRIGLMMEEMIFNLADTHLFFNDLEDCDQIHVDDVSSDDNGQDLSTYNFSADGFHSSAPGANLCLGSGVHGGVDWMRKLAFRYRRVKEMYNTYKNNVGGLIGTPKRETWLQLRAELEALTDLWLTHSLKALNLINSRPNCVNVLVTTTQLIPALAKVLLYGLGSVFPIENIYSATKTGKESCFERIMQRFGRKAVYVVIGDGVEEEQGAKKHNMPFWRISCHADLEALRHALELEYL
# Target sequence (Q15475 whole entry, looked up): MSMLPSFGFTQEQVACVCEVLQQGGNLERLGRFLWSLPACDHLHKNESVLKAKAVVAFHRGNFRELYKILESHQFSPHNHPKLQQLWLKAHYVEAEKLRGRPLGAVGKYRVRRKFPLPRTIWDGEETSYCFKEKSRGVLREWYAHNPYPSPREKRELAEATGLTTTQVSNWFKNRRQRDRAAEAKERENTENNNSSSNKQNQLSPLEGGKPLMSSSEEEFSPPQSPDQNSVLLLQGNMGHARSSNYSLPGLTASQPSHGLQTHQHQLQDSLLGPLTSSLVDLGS
#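 Six1/Eya2 binding was read as AlphaScreen signal after compounds were pinned into GST-Six1 plus His-tagged Eya2 (5X stock 250/500 nM) in pH 8.0 Tris/NaCl/TCEP buffer, beads added, then incubated 1 h, 37 C, dark.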
# The depositor's hits bear a star; i = inactive; ? = inconclusive; nt = not tested or not shown. This is a sample that favours compounds with a hit; in the whole collection about 1.3% have one here. Unless noted, no stated cut-off is given here; in the data, active means activity change below about -65%; inconclusive means mostly about -30% to -63%; inactive means weaker than that. On the % scale 0 is the no-effect control and ±100 the full control effect.
SMILES,Akt phos inh,CCT modulator,CtBP-E1A inh,Six1-Eya2 blk
Cc1c(C(=O)Nc2ccc(S(=O)(=O)Nc3ncccn3)cc2)oc2ccc(F)cc12,i,-2,-6,8
O=C(Nc1ccccc1Cl)c1cc(C2CCCCN2S(=O)(=O)c2ccc(F)cc2F)on1 (stereo not given),i,-1,7,0
Cc1cc(Cl)ccc1OCC(=O)NNC(=O)c1cccs1,i,-1,-8,-7
CCOC(=O)CCNC(=O)N1CCCC(N2CCN(c3ccc(OC)cc3)CC2)C1 (stereo not given),i,1,-12,20
Cc1ccc2c(c1)C1(C)C(C(C)(C)N2C=O)C1(Cl)Cl (stereo not given),i,-2,nt,1
C[C@@H]1CN([C@H](C)CO)C(=O)c2cc(Br)cnc2O[C@H]1CN(C)C(=O)CC1CC1,i,0,4,6
O=[N+]([O-])c1cccnc1NCc1cccs1,i,-4,-12,-6
COC(=O)c1ccc(C(=O)OC)c(NC(=O)C2CC(=O)N(C3CCCC3)C2)c1 (stereo not given),i,-1,-1,1
COc1cccc(C(=O)c2ncc(C(F)(F)F)cc2Cl)c1,i,-1,0,4
COC(=O)[C@H](Cc1ccccc1)NC(=O)NCc1cccs1,-94%*,-2,6,1
CC1(C)CCC(=NNC(N)=S)CC1,i,0,-15,5
S=c1[nH]nc(-c2ccccn2)n1/N=C/c1ccccc1,i,3,-4,?
CCOc1ccc2c(ccc(/C=C/c3cc(C)c4cccnc4c3O)[n+]2C)c1,i,0,-94*,-90*
Cc1csc(SCC(=O)Nc2nc3ccccc3s2)n1,-115%*,-6,9,1
CCC(=NNC(=O)c1ccc2c(c1)nc(C)n2CC)c1cc(F)ccc1O,i,-2,?,-17
CC(C)NC(=O)C1Cc2c(-c3ccc(Cl)cc3)ccnc2O1 (stereo not given),i,-2,7,1
CS(=O)(=O)N(CC(=O)NCCSC1CCCCC1)c1ccccc1,i,-33*,2,31
O=C(Oc1ccc(-c2nccc(-c3ccccn3)n2)cc1)c1cccc(C(F)(F)F)c1,-96%*,0,-2,1
CC(C)C(=O)NC(c1ccccc1)c1cc([N+](=O)[O-])c2cccnc2c1O (stereo not given),i,-5,-91*,-90*
CC(=O)Nc1ccc(NC(=O)COC(=O)C2CCCCC2)cc1,i,-1,nt,1
Cc1ccc(OCCn2c(Br)nc3c2c(=O)n(C)c(=O)n3C)cc1,i,-1,40,29
COC(=O)c1cc(S(=O)(=O)N2CCOCC2)ccc1Sc1ccccc1N,-99%*,0,-11,-7
CC(Oc1ccc2c3c(c(=O)oc2c1)CCCC3)C(=O)NCc1cccnc1 (stereo not given),nt,-3,nt,3
COc1cccc(/C=N/NC(=O)CSc2cccc3cccnc23)c1,i,-1,-94*,-94*
O=C(Nc1nc(-c2ccccn2)cs1)c1cccc(-n2cnnn2)c1,i,1,nt,-92*
SMILES,Akt phos inh,CCT modulator,CtBP-E1A inh,Six1-Eya2 blk
CCCS(=O)(=O)Nc1cccc(-c2ccc3nnc(C)n3n2)c1,i,0,nt,-25
O=c1[nH]nc(SC2CCCCC2)c(=O)[nH]1,i,0,2,0
CCN(CC)c1ccc(/C=C2\C(=O)N(c3nnc(C)c(=O)[nH]3)N=C2C)cc1,i,-1,-92*,-92*
Cc1ccccc1NC(=O)CSc1n[nH]c(-c2ccccn2)n1,i,0,-94*,-92*
CCn1cc(/C=C(\NC(=O)c2cc(OC)c(OC)c(OC)c2)C(=O)N2CCOCC2)c2ccccc21,i,1,5,-13
O=c1[nH]c(CN2CCN(c3ccccc3O)CC2)nc2ccccc12,-110%*,-4,-5,-4
COc1ccccc1-c1csc(C(O)(c2ccccc2)C(F)(F)F)n1 (stereo not given),i,0,16,1
CCOc1ccc(CCNc2ccc3nnc(-c4ccccc4)n3n2)cc1OCC,i,-2,?,-72*
COC(=O)CN1C(=O)[C@H]2[C@@H](C3CC3)N3C(=O)CN(CCO)C(=O)[C@@]3(Cc3ccccc3)[C@H]2C1=O,i,-1,0,4
Cc1[nH]c(N=Nc2ccccc2)nc1N=Nc1ccccc1,i,-3,-66*,?
CN(C(=O)COC(=O)CNS(=O)(=O)/C=C/c1ccccc1)C1CCS(=O)(=O)C1 (stereo not given),-123%*,1,0,11
O=C(c1cc2cc(F)ccc2[nH]1)N1CCCC(Nc2ccc(F)cc2)C1 (stereo not given),i,2,-8,-4
COc1ccc2[nH]c(C(=O)N/N=C/c3ccc(O)cc3O)cc2c1,i,0,nt,-80*
C[C@@H]1CN([C@@H](C)CO)C(=O)c2cc(NC(=O)C3CC3)ccc2O[C@@H]1CN(C)Cc1ccc(Cl)c(Cl)c1,i,-41*,-6,-15
CN(NC(=O)c1ccccc1F)c1ccc([N+](=O)[O-])cn1,i,-43*,-10,-15
O=C(NC(=S)NNC(=O)c1ccccc1O)c1cccs1,i,-2,-95*,-82*
COc1ccccc1-n1cnc2sc(C)c(C)c2c1=O,i,-94*,-3,-1
COC(=O)CN1C(=O)[C@H]2[C@@H](C3CC3)N3C(=O)CN(Cc4ccccn4)C(=O)[C@@]3(Cc3ccccc3)[C@H]2C1=O,i,-40*,-13,-3
O=C1Nc2ccccc2N(C(=O)c2ccc3ccccc3c2)C1c1nc2ccccc2[nH]1 (stereo not given),i,-2,3,-22
COc1cc(NC(=O)CN2C(=O)COc3ccc(S(=O)(=O)N4CCCCC4)cc32)cc(OC)c1,i,-3,-73*,?
CCCCN(C(=O)c1ccc(N2C(=O)c3ccccc3C2=O)cc1)c1c(N)n(CC(C)C)c(=O)[nH]c1=O,i,-2,8,4
COc1ccc2oc(=Nc3ccc(C(=O)O)cc3)c(C(=O)NCc3ccco3)cc2c1,i,-3,nt,-4
O=C(NNc1c2ccccc2nc2ccccc12)c1cccc(O)c1,i,-1,-77*,-65*
O=C(Nc1cccc(-c2nn[nH]n2)c1)c1ccc(Cl)s1,i,1,?,?
Cc1ccc(C(=O)N2CCN(C34CC5CC(CC(C5)C3)C4)CC2)o1,i,-2,2,-4
SMILES,Akt phos inh,CCT modulator,CtBP-E1A inh,Six1-Eya2 blk
CCOC(=O)N1CCN(C(=O)CN(Cc2ccc(Cl)cc2)S(=O)(=O)c2ccccc2)CC1,-103%*,-4,5,0
CCC(=O)NC(c1ccc(OC)cc1)c1cc(Cl)c2cccnc2c1O (stereo not given),i,-1,?,?
N#Cc1ccccc1S(=O)(=O)N1CCN(C(=O)C2CCCC2)CC1,i,1,0,-7
CC(=O)NC(c1cccs1)c1cc([N+](=O)[O-])c2cccnc2c1O (stereo not given),i,0,-87*,-89*
O=C(NCCN1CCNC1=O)c1ccc2sc([C@@H]3O[C@H](CO)[C@H](O)[C@H](O)[C@H]3O)nc2c1,i,0,9,6
CC(C)(C)n1nnnc1C(c1ccccc1)N1CCc2ccccc2C1 (stereo not given),i,-57*,4,11
